GluA2 TARP mod = modulators of AMPA receptor GluA2-stargazin complexes. O88602+P19491. HEK293 GluA2+stargazin, membrane potential dye (FDSS), glutamate EC50; hits were called plate by plate, in both directions. hit rate 3.5% among 40,000. calls only at 30 µM;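 active means any of four per-well response measures lying three or more SD from its plate-wide compound average, in either direction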
GIRK2 act = GIRK2 channel activators by thallium flux. HEK293 GIRK2/NPY4 cells, thallium flux fluorescence. P48051. 34,000 tested, under 10 active. activation (% efficacy), % for hits at 37.5 µM;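 active means primary screen hit, no activity in plain HEK293 cells, and in GIRK2-only cells above 5% efficacy rising with concentration; inactive means the rest, including fluorescent compounds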;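 further: efficacy is normalized control-subtracted fluorescence 15 s after thallium addition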
Target sequence (P48051 whole entry, looked up): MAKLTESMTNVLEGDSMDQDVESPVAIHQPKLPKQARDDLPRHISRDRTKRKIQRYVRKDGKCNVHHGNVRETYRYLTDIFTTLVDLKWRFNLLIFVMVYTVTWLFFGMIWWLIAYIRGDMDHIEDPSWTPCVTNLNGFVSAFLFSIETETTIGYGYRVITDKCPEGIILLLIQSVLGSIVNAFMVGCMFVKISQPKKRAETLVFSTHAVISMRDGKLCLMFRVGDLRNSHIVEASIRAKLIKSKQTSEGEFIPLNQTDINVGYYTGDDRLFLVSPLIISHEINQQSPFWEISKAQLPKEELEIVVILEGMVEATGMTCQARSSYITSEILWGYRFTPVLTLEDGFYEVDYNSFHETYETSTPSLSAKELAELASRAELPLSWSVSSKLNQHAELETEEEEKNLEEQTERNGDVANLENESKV
Starred values were filed as active, the others as inactive; i = inactive; x = not tested or not shown; + = active, no number. The sample as a whole holds a higher share of hits than the screen did.

SMILES | GluA2 TARP mod | GIRK2 act
Cc1c(C)n2c3c(=O)n(CCN4CCCCC4)c(=O)n(C)c3nc2n1C1CCCC1 | i | i
Cc1cccc(NC(=O)c2ccc(S(=O)(=O)N3CCCCC3)cc2)c1C | i | x
CCC(C(=O)NCC(O)Cc1ccccc1)c1ccccc1 (stereo unspecified) | i | i
COc1ccccc1CNC(=O)C(=O)NCCC1CCCCN1S(=O)(=O)c1ccccc1 (stereo unspecified) | + | x
CCOC(=O)COc1ccc2c(=O)c(-c3ccccc3)c(C)oc2c1 | i | x
CC(C)N(Cc1ccccc1)C(=O)C(=O)c1c[nH]c2ccccc12 | i | x
COc1ccccc1N1CCN(CCNS(=O)(=O)c2ccc(C)cc2)CC1 | i | x
Cc1cccc(Nc2ccc(N3CCN(C(=O)c4ccccc4)CC3)nn2)n1 | x | i
COc1ccc(C(=O)Nc2cc3c4c(c2)CCC(=O)N4CCC3)cc1 | i | i
CC(=O)Nc1ccc(S(=O)(=O)NCC2CCN(Cc3ccco3)CC2)cc1 | i | i
O=C(Nc1ccc2c(c1)CN(C(=O)c1cccs1)CC2)c1ccc2nsnc2c1 | i | i
Cc1ccc(-c2nnc(CN3CCN(Cc4ccccc4)CC3)o2)cc1 | i | i
O=C(NCC1CCN(C(=O)Oc2ccccc2)CC1)Nc1ccccc1Cl | i | i
O=C(C1COCC(=O)N1Cc1ccccc1)N1CCN(c2cccc(Cl)c2)CC1 (stereo unspecified) | + | i
COc1cc(OC)cc(C(=O)NCC2CCN(c3ncccn3)CC2)c1 | i | i
CCCCn1c(C2CC(=O)N(c3ccc(C)c(Cl)c3)C2)nc2ccccc21 (stereo unspecified) | + | x
CCn1nnc2c(N3CCN(S(=O)(=O)c4cc(C)ccc4C)CC3)ncnc21 | i | i
COc1ccccc1Cc1noc(C2CN(C(=O)c3cc(C4CC4)on3)C2)n1 | x | i
COCCn1c(=S)[nH]c2cc(C(=O)N3CCc4ccccc4C3)ccc2c1=O | + | i
CN1CCN(CC(O)COCCOc2ccc(Br)cc2)CC1 (stereo unspecified) | i | i
CC(=O)N1CCc2c(sc(NC(=O)c3ccccc3)c2-c2nc3ccccc3s2)C1 | i | x
O=C(NCc1ccc2c(c1)OCO2)C(=O)Nc1cccc(N2CCCC2=O)c1 | i | i
CCOc1ccc2ccccc2c1C(=O)NCC1CCN(C(C)C)CC1 | x | i
COc1ccc(-c2ccc(=O)n(CCNS(=O)(=O)c3cc(C)c(C)cc3C)n2)cc1 | + | x
Cc1nc(C)c(C(=O)N2CCN(c3ccc(N(C)C)nn3)CC2)s1 | + | i
SMILES | GluA2 TARP mod | GIRK2 act
CC(C)c1ccc(/C=C2\Oc3cc(OC(=O)N4CCOCC4)ccc3C2=O)cc1 | i | x
O=C(NCCOc1ccc2nnc(-c3ccccc3)n2n1)C1CCCC1 | i | i
CSc1ccccc1NC(=O)C(=O)NCCc1ccc(Cl)cc1 | + | i
O=C(COc1ccc(Cl)cc1Cl)NCC(O)c1ccsc1 (stereo unspecified) | i | i
Cc1ccc(Cl)c2sc(N(CCCn3ccnc3)C(=O)c3cccs3)nc12 | + | i
O=C(Cc1cc(-c2ccc3c(c2)OCO3)on1)NCCCn1ccnc1 | x | i
CC(C)c1nnc(NC(=O)c2ccc(S(=O)(=O)NC3CCCC3)cc2)s1 | i | i
COCCCNC(=O)c1nn(-c2ccc(F)cc2)cc1OC | i | i
COc1cc(C(=O)NCC2CCN(c3ccccn3)CC2)cc(OC)c1OC | i | i
COc1cccc(C(c2c(O)cc(C)[nH]c2=O)c2c(O)cc(C)[nH]c2=O)c1OC | i | i
Cc1ccc(S(=O)(=O)CCCC(=O)Nc2cc(C)on2)cc1 | i | i
COc1ccc(OC)c(-c2ccc(=O)n(Cc3cccc4ccccc34)n2)c1 | + | i
Cc1ccc([N+](=O)[O-])cc1NC(=O)c1ccc(C(C)(C)C)cc1 | + | i
O=C(Nc1nc(CC(=O)N2CCc3ccccc32)cs1)c1ccc(=O)[nH]c1 | i | i
O=c1ccc(-c2ccccc2)nn1CCCNS(=O)(=O)c1ccc2c(c1)CCCC2 | + | i
O=C(Nc1ccc([N+](=O)[O-])cc1)C(=O)N1CCC(O)CC1 | i | x
CC(=O)N1CCc2ccc(NC(=O)c3ccno3)cc21 | + | i
CC1Cc2cc(-c3cc(CC(=O)NC4CCCC4)no3)ccc2O1 (stereo unspecified) | + | i
Cn1nc(NC(=O)c2cnccn2)c2c1NC(=O)CC2c1ccco1 (stereo unspecified) | i | i
O=C(Nc1nc2ccccc2s1)c1ccc(=O)n(Cc2cccc([N+](=O)[O-])c2)c1 | i | i
COc1ccc(NC(=O)CSc2nc(-c3ccc(C)cc3)c3ccccc3n2)c(OC)c1 | + | i
O=C(NCc1ccsc1)C1CCCCC1 | + | i
